# Many of the other results were omitted from the sample, so hits are more common in it than they were.
# HT1080 IDH1KD tx = qHTS for induction of synthetic lethality in tumor cells producing 2HG: qHTS for the HT-1080-IDH1KD cell line; HT-1080 IDH1 knockdown viability, ATP luminescence, 48 h; Potency, µM (top dose mostly 46.1 µM), for inactives: at the top dose activity, negative = toxicity, usual class: cytotoxic; 2% of 360,000 active;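 note: potency is the fitted concentration of half-maximal effect; 0% = DMSO wells and -100% = cell-free medium wells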
#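 Luminescent ATP read-out (CellTiter-Glo, 10 min at room temperature) after 48 h compound exposure at 37 °C gave viability of IDH1-knockdown HT-1080 cells. Activity was normalised to DMSO and cell-free wells, then fitted as concentration-response curves.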
# HT1080-NT tox = qHTS for induction of synthetic lethality in tumor cells producing 2HG: qHTS for the HT-1080-NT fibrosarcoma cell line; AID 686970, 2013; Potency, µM (top dose mostly 46.1 µM), inactives show at the highest dose activity, negative = less viability, usual class: cytotoxic; HT-1080-NT fibrosarcoma viability, CellTiter-Glo ATP luminescence, 48 h; 1.6% of 360,000 active;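 note: NT is the 2HG producing partner of a matched IDH1 knockdown line; potency is the fitted concentration of half-maximal effect; 0% = DMSO-treated cells and -100% = media-only wells without cells; nearly all actives have a fitted effect of over 55% in size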
#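 Compounds were tested in concentration-response format on HT-1080-NT cells for 48 hours at 37 degrees C. Cell viability came from CellTiter-Glo luminescence; curves were classified by r2, response magnitude and activity.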
# DT40 TDP1 no CPT = qHTS for Inhibitors of human tyrosyl-DNA phosphodiesterase 1 (TDP1): qHTS in cells in absence of CPT; AID 686978, 2013; DT40 Tdp1-/- hTDP1 cells, no CPT, ATP luminescence, 48 h; Potency, µM (doses to about 46.2 µM), inactives show at the highest dose activity change, negative = growth inhibition, most hits filed as inhibitors; 15% of 420,000 active; note: potency is the fitted concentration of half-maximal effect; nearly all actives have a fitted effect of over 55% in size
#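 A cellular qHTS used chicken DT40 cells lacking endogenous Tdp1 but carrying stably transfected human TDP1. Compounds were applied without camptothecin, and cell growth kinetics were judged by ATP-dependent luminescence after ≥48 hr.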
# ALOX12 inh = Primary qHTS assay for inhibitors of human arachidonate 12S-lipoxygenase (ALOX12): Round 2; purified 12hLO, xylenol orange hydroperoxide absorbance; 1.1% of 580,000 active; AID 1671190, 2021; Potency, µM (highest dose often 108 µM), inactives show at the top dose activity change, negative = inhibition, most hits filed as inhibitors; note: potency is the fitted concentration of half-maximal effect
# Target sequence (P18054 whole entry, looked up): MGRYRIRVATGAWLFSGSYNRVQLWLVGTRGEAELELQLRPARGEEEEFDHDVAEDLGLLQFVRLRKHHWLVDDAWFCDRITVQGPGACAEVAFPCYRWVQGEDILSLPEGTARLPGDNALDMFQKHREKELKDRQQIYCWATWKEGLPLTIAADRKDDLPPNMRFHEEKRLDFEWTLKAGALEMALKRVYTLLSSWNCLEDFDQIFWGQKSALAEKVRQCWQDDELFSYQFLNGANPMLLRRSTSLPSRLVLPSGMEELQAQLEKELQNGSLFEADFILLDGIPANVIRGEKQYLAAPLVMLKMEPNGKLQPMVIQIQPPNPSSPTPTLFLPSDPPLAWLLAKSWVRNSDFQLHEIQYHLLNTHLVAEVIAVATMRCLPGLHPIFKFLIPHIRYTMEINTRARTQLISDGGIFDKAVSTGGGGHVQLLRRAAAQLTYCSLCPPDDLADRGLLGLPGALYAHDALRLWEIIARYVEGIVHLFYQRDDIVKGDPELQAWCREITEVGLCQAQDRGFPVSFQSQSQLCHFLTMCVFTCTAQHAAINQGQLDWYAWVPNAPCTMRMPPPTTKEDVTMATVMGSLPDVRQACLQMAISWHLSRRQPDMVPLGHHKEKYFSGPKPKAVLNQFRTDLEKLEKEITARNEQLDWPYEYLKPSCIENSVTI
#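 Purified human 12hLO (150 nM final) in 25 mM Hepes, 0.01% Triton X-100, pH 7.0 was preincubated 15 min at room temperature with compound. Then 40 uM arachidonic acid was added, 30 min. Hydroperoxide was read by Fe-XO absorbance ratio 573/405 nm.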
# IL-1B inflam inh = qHTS for Inhibitors of Inflammasome Signaling: IL-1-beta AlphaLISA Primary Screen; AID 743279, 2014; THP-1 LPS/ATP IL-1B secretion, AlphaLISA, 16 h; stronger effect = lower value; 4.7% of 360,000 active; activity change, % at 57.5 µM; in the data active = activity change below about -50%; inconclusive = mostly about -30% to -49%
#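 THP-1 cells pretreated 1 hr with compounds (up to 57.5 uM final), then stimulated with LPS (250 ng/mL final) plus ATP (1.25 mM final); secreted IL-1B measured by AlphaLISA after 16 hr, decreased signal indicating inhibition.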
# TDP1 cell CPT = qHTS for Inhibitors of human tyrosyl-DNA phosphodiesterase 1 (TDP1): qHTS in cells in presence of CPT. chicken DT40 Tdp1-/-;hTDP1 cells + 20 nM CPT, ATP luminescence, 48 h. AID 686979, 2013. Potency, µM (highest dose often 46.2 µM), inactives show at the top dose activity change, negative = growth inhibition, hits mostly inhibitors. 12% of 420,000 active; note: potency is the fitted concentration of half-maximal effect; nearly all actives have a fitted effect of over 55% in size
#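 Cell growth measured by CellTiter-Glo luminescence after a minimum 48 h, 37 C compound exposure with 20 nM CPT in Tdp1-knockout DT40 cells stably expressing hTDP1, seeded 400/well; qHTS titration format.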
# The depositor's hits bear a star; ? = inconclusive; / = no result given; [ ] = remark or other dose. Unless noted, calls come from the whole dose curve; as a rule, active = well fitted curve in the direction sought with a large enough effect; inconclusive = small, poorly fitted or top-dose-only effect, or another doubt; inactive = no such curve, though single readings can be large; an effect the other way counts as inactive or inconclusive. Unless noted, % is set by controls: 0 for no effect and ±100 for the full control effect.
SMILES,HT1080 IDH1KD tx,HT1080-NT tox,DT40 TDP1 no CPT,ALOX12 inh,IL-1B inflam inh,TDP1 cell CPT
Cn1cnc([N+](=O)[O-])c1Sc1ncn[nH]1,-7%,0%,16µM*,-4%,0,18µM*
CCOC(=O)N1CCN(C(=O)CSc2nc3c(cnn3-c3ccc(C)cc3)c(=O)[nH]2)CC1,-3%,-4%,?,16%,9,?
COCCS(=O)(=O)c1ncc(CN2CC[C@@H]3CCCC[C@H]3C2)n1Cc1ccccc1,/,/,/,2%,/,/
CC(=O)Nc1ccc(NC(=O)c2ccccc2Br)cc1,1%,1%,-1%,4%,-11,4%
CCOC(=O)N1CCN(C(=O)C[C@H]2C[C@@]3(C(=O)OC)C(=C[C@H](COCc4ccccc4)O[C@@H]3C)N(Cc3ccc(Cl)cc3Cl)C2=O)CC1,/,/,/,0%,/,/
NS(=O)(=O)c1ccc(CNC(=O)c2ccc(Cl)c([N+](=O)[O-])c2)cc1,7%,1%,?,0%,?,?
CCOCCCNc1nc2c(c(=O)n(C)c(=O)n2C)n1CCCc1ccccc1,21%,-5%,21µM*,-23%,-5,16µM*
CC1CCCN(CCCNC(=O)c2cc3c(s2)-c2ccccc2OC3)C1 (stereo not given),?,21µM*,?,-16%,-77*,?
Cc1ccc(C(=O)/C=C/c2ccc3ncccc3c2)cc1,-24%,-13%,29µM*,-16%,-58*,18µM*
OC1CCOC2(CCN(Cc3cccc4[nH]ccc34)CC2)C1 (stereo not given),/,/,/,-5%,/,/
C=CCOc1cccc(C(=O)N2CC[C@@](O)(C3CCOCC3)[C@H](C)C2)c1,/,/,/,32%,/,/
O=C(Nc1cccc(Cl)c1)Nc1csc([N+](=O)[O-])c1,7.3µM*,21µM*,2.3µM*,?,/,2.9µM*
O=C(/C=C/c1ccc(Cl)cc1)c1ccccc1O,/,/,/,-25%,/,/
CC1(CCCCc2ccccc2)COc2ccc(C(=O)NCCN3CCOCC3)cc2N1 (stereo not given),/,/,/,100µM*,/,/
COC(=O)[C@@]12C[C@@H](CC(=O)NCCC(C)C)C(=O)N(Cc3ccco3)C1=CCC(C)(C)C2,-2%,3%,?,-2%,-18,?
CCc1ccc(CNC(=O)c2cc3cc(C)ccc3[nH]2)cc1,/,/,/,35µM*,/,/
CCN(CC)CCNC(=O)c1ccc(NC(=O)c2cccc(S(=O)(=O)N3CCc4ccccc43)c2)cc1,?,?,?,?,-85*,?
Cc1cc(NO)c(C(C)C)cc1N=O,-21%,-19%,10µM*,-16%,-85*,8.2µM*
O=C(OCc1cn([C@@H]2CN(CC3CCCCC3)[C@@H](c3ccc(Cl)cc3)C[C@H]2O)nn1)c1ccccc1,9%,7%,-17%,?,6,-4%
NS(=O)(=O)c1ccc(NC(=S)N2CCC(Cc3ccccc3)CC2)cc1,-1%,-10%,?,/,-62*,11%
O=C(NC1CC1)c1ccc2ccccc2n1,/,/,/,-47%,/,/
O=C(c1cc(COc2ccc(F)cc2F)on1)N1CCCC(c2ccccc2)C1 (stereo not given),?,-15%,?,-4%,?,-18%
CCOC(=O)N1CCN(C(=O)C[C@@H]2C[C@@]3(C(=O)OCC)CCC=C3N(Cc3ccco3)C2=O)CC1,11%,25%,-13%,0%,4,0%
Cc1ccc(SCCN2CCC(NC(=O)OCc3ccccc3)CCC2=O)cc1 (stereo not given),-2%,1%,18µM*,-10%,3,?
O=C(Nc1ccc(-c2noc(-c3ccc(F)cc3)n2)cc1)c1ccc(Br)o1,/,/,/,-22%,/,/
SMILES,HT1080 IDH1KD tx,HT1080-NT tox,DT40 TDP1 no CPT,ALOX12 inh,IL-1B inflam inh,TDP1 cell CPT
O=C(Nc1nc(COc2ccccc2)cs1)C1CCC1,-6%,-2%,16µM*,10%,?,23µM*
Cc1ccc2nc(C(Cl)(Cl)Cl)nc(N/N=C/c3ccc([N+](=O)[O-])cc3)c2c1,23%,0%,16µM*,8%,23,?
CCCCn1c(SCc2cccc([N+](=O)[O-])c2)nc2ccsc2c1=O,2%,0%,23µM*,2%,-20,?
COc1ccc(NC(C)=O)cc1NC(=O)CNc1ccc(C)cc1Cl,/,/,/,-26%,/,/
O=C(Cn1nc(Cl)nc1Cl)c1ccc(F)cc1,10%,9%,1%,3%,19,-1%
O=C(/C=C/c1ccc(F)cc1)c1ccccc1Br,?,-18%,16µM*,-17%,?,?
COc1ccccc1N1CCN(C(=O)c2c3c(nc4ccccc24)C(=O)N(C2CCCCC2)C3)CC1,/,/,21µM*,?,/,13µM*
COc1cccc(-c2cc3c(Nc4cccc(NC(C)=O)c4)nccc3n2C)c1,/,/,/,-22%,/,/
c1csc(CNCC2CCCCC2)c1,/,/,/,-17%,/,/
CC(C)CSc1ncnc2c1oc1nc3c(cc12)COC(C)(C)C3,8%,-6%,-3%,4%,-6,1%
Cc1cc(C(=O)CSc2n[nH]c(N)n2)c(C)n1-c1ccc(F)cc1,-25%,?,?,0%,2,21µM*
CN1/C(=C/C(=O)COC(=O)CN2C(=O)C3CC=CCC3C2=O)C(C)(C)c2ccccc21 (stereo not given),-19%,-7%,16µM*,-3%,-11,?
COc1ccc(OC(F)(F)F)cc1CC1(C)C(=O)Nc2c(Cl)ccc(Cl)c21 (stereo not given),?,?,?,/,-11,?
O=C(CN1C(=O)c2ccccc2C1=O)NCC1Cc2cccc(-c3ncccn3)c2O1 (stereo not given),/,/,-11%,1%,/,1%
O=C(c1cccc(Br)c1)N1CCC2(CC1)CC(O)CCO2 (stereo not given),/,/,/,29%,/,/
CCN(C(=O)COC(=O)c1c(NC(C)=O)sc(C)c1C)c1c(N)n(Cc2ccccc2)c(=O)[nH]c1=O,-4%,11%,?,13%,14,6%
Cc1csc(NC(=O)CCc2c(C)nc3cc(-c4cccc(F)c4)nn3c2C)n1,-5%,-16%,21µM*,9%[57.4 µM],0,16µM*
COc1cc(C2NC(=O)C(C#N)=C(S)N2c2ccccc2)ccc1OC(C)C (stereo not given),6%,1%,?,14µM*,-11,?
COc1cc(NC(=O)c2noc(C)c2[N+](=O)[O-])c(OC)cc1Cl,3%,1%,6.5µM*,4%,-7,15µM*
COc1cccc(-c2nc(-c3nnn4c3COC(c3ccc(Cl)cc3)C4)no2)c1OC (stereo not given),/,/,/,-17%,/,/

# Source: PubChem
